# Measurements taken from PubChem BioAssay (NCATS).
# Records with an inconclusive call do not appear. Where a call stands in place of a potency, no number is given. The source made the active and inactive calls. The call rests on the fitted dose curve.
# Key:
# [1] = Cytotoxicity counterscreen for inhibitors of SARS-CoV-2 cell entry (AID 1645845); further: nearly all actives have a fitted effect of over 50% in size; further: potency means the concentration at half of the fitted maximal effect
# Method in brief: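 48 h compound treatment (after 1 h preincubation), HEK293-ACE2 cells, 37 C/5% CO2; ATP luminescence endpoint; normalized to cell wells and media blanks.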
# [2] = Primary qHTS to identify inhibitors of SARS-CoV-2 cell entry (AID 1645846); conditions: activity change, negative = inhibition: at 57.1 µM (top of the series) unless noted; further: nearly all actives have a fitted effect of over 45% in size
# Method in brief: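 Inhibition of spike-mediated entry was scored in human ACE2-transfected Expi293F cells. Particles were MLV-pseudotyped with Wuhan-Hu-1 S carrying a 19-aa C-terminal deletion; signal was luciferase after two days, scaled between spike PP and fusion-protein-free PP.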
smiles,measurement,setting,value
CO[C@H]1C=CO[C@@]2(C)Oc3c(C)c(O)c4c(O)c(c(/C=N/N5CCN(C)CC5)c(O)c4c3C2=O)NC(=O)/C(C)=C\C=C[C@H](C)[C@H](O)[C@@H](C)[C@@H](O)[C@@H](C)[C@H](OC(C)=O)[C@@H]1C,Potency,[1],inactive
CNCCCN1c2ccccc2CCc2ccccc21,Potency,[1],inactive
COC1(CS(=O)c2ccccc2)CCN(CCc2c[nH]c3ccc(F)cc23)CC1 (stereo not given),Potency,[1],inactive
C[C@H]1O[C@H](O[C@H]2[C@H](O)[C@@H](O)[C@@H](O[C@H]3[C@H](O)[C@@H](O)[C@H](O)O[C@@H]3CO)O[C@@H]2CO)[C@H](O)[C@@H](O)[C@@H]1N[C@H]1C=C(CO)[C@@H](O)[C@H](O)[C@H]1O,Potency,[1],inactive
Cc1onc(-c2ccccc2Cl)c1C(=O)N[C@@H]1C(=O)N2[C@@H]1SC(C)(C)[C@@H]2C(=O)O,Potency,[1],inactive
CC1(C)S[C@@H]2[C@H](NC(=O)C(C(=O)O)c3ccccc3)C(=O)N2[C@H]1C(=O)O (stereo not given in full),Potency,[1],inactive
CN(C)CCC=C1c2ccccc2C=Cc2ccccc21,Potency,[1],inactive
Oc1cn2c(n1)Nc1ccc(Cl)c(Cl)c1C2,Potency,[1],inactive
CN1CCN(CCCN2c3ccccc3Sc3ccc(Cl)cc32)CC1,Potency,[1],inactive
CN1CCC[C@@H]1Cc1c[nH]c2ccc(CCS(=O)(=O)c3ccccc3)cc12,Potency,[1],inactive
CN1CCN(C2=Nc3ccccc3Oc3ccc(Cl)cc32)CC1,Potency,[1],inactive
CC1=C(C(=O)O)N2C(=O)[C@@H](NC(=O)[C@H](N)c3ccc(O)cc3)[C@H]2SC1,Potency,[1],inactive
C=CC(=O)Nc1cc2c(Nc3ccc(F)c(Cl)c3)ncnc2cc1OCCCN1CCOCC1,Potency,[1],35.5 µM (active)
CC[C@@]1(O)C(=O)OCc2c1cc1n(c2=O)Cc2cc3c(CN(C)C)c(O)ccc3nc2-1,Potency,[1],inactive
O=NN(CCCl)C(=O)NCCCl,Potency,[1],inactive
CN(C)CCc1c[nH]c2ccc(C[C@H]3COC(=O)N3)cc12,Potency,[1],inactive
CC(=O)O[C@@]12CO[C@@H]1C[C@H](O)[C@@]1(C)C(=O)[C@H](O)C3=C(C)[C@@H](OC(=O)[C@H](O)[C@@H](NC(=O)OC(C)(C)C)c4ccccc4)C[C@@](O)([C@@H](OC(=O)c4ccccc4)[C@H]21)C3(C)C,Potency,[1],8.91 µM (active)
COc1cc2c(N3CCN(C(=O)Nc4ccc(OC(C)C)cc4)CC3)ncnc2cc1OCCCN1CCCCC1,Potency,[1],inactive
CN(C)CC/C=C1\c2ccccc2COc2ccccc21,Potency,[1],inactive
C#Cc1cccc(Nc2ncnc3cc(OCCOC)c(OCCOC)cc23)c1,Potency,[1],inactive
COc1cc2nc(N3CCN(C(=O)c4ccco4)CC3)nc(N)c2cc1OC,Potency,[1],inactive
O=C1Cc2cc(CCN3CCN(c4nsc5ccccc45)CC3)c(Cl)cc2N1,Potency,[1],inactive
NC12CC3CC(CC(C3)C1)C2,Potency,[1],inactive
C[C@@H](O)[C@H]1C(=O)N2C(C(=O)O)=C(S[C@@H]3CN[C@H](C(=O)N(C)C)C3)[C@H](C)[C@H]12,Potency,[1],inactive
COC(=O)C1=C(C)NC(C)=C(C(=O)OCCN(C)Cc2ccccc2)C1c1cccc([N+](=O)[O-])c1 (stereo not given),Potency,[1],inactive
CCOC(=O)C1=C(C)NC(C)=C(C(=O)OC)C1c1cccc(Cl)c1Cl (stereo not given),Potency,[1],inactive
CNS(=O)(=O)Cc1ccc2[nH]cc(CCN(C)C)c2c1,Potency,[1],inactive
CC(C)c1nc(CN(C)C(=O)N[C@H](C(=O)N[C@@H](Cc2ccccc2)C[C@H](O)[C@H](Cc2ccccc2)NC(=O)OCc2cncs2)C(C)C)cs1,Potency,[1],inactive
OCCOCCN1CCN(C(c2ccccc2)c2ccc(Cl)cc2)CC1 (stereo not given),Potency,[1],inactive
COC(=O)N[C@H](C(=O)N[C@@H](Cc1ccccc1)[C@@H](O)CN(Cc1ccc(-c2ccccn2)cc1)NC(=O)[C@@H](NC(=O)OC)C(C)(C)C)C(C)(C)C,Potency,[1],inactive
C#C[C@]1(O)CC[C@H]2[C@@H]3CCC4=Cc5oncc5C[C@]4(C)[C@H]3CC[C@@]21C,Potency,[1],inactive
CCCN(CCc1cccs1)[C@H]1CCc2c(O)cccc2C1,Potency,[1],inactive
CN(C/C=C/C#CC(C)(C)C)Cc1cccc2ccccc12,Potency,[1],inactive
OCCN1CCN(CCCN2c3ccccc3Sc3ccc(Cl)cc32)CC1,Potency,[1],28.2 µM (active)
CCCCS(=O)(=O)N[C@@H](Cc1ccc(OCCCCC2CCNCC2)cc1)C(=O)O,Potency,[1],inactive
same,Potency,[2],inactive
COc1cc2nc(N3CCN(C(=O)C4CCCO4)CC3)nc(N)c2cc1OC (stereo not given),Potency,[1],inactive
same,"activity change, negative = inhibition",[2],-6.28%
N[C@@H](C(=O)N[C@@H]1C(=O)N2C(C(=O)O)=C(Cl)CS[C@H]12)c1ccccc1,outcome,[1],inactive [at 11.3 µM]
same,outcome,[2],inactive [at 11.3 µM]
